The structures appear in SMILES notation. Counter-ions that a name gives are not always drawn.

For the test, the system named is Saccharomyces cerevisiae BY4741 SeMeCo community. Nature of the test: z-score of subpopulation abundance vs DMSO median, subpopulation auxotrophic for LU; higher = larger share of this subpopulation than in DMSO controls. The settings on record: 10 µM; 24 h; SM minimal medium; subpopulation (auxotrophy): LU. Here is the method: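 Fluorescent four-plasmid SeMeCo (self-establishing metabolically cooperating S. cerevisiae BY4741 community; plasmids pH-mRuby2, pL-mWasabi, pU-eCFP, pM-TagRFP657) was grown 24 h in minimal SM medium with each Selleck FDA-approved drug at 10 µM in 384-well plates. Cells were fixed and imaged by high-content confocal microscopy. For each auxotrophic subpopulation (and the prototroph), a z-score gives the deviation from the DMSO vehicle-control population median.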
For `Cc1c(-c2ccc(O)cc2)n(Cc2ccc(OCCN3CCCCCC3)cc2)c2ccc(O)cc12` [Bazedoxifene HCl], the “z-score of subpopulation abundance” value was determined as 0.03. Turning to `CCC[C@@H]1C[C@@H](C(=O)N[C@@H]([C@H]2O[C@H](SC)[C@H](O)[C@@H](O)[C@H]2O)[C@@H](C)O)N(C)C1` [Lincomycin Hydrochloride Monohydrate], the “z-score of subpopulation abundance” value worked out at 0.94. With `C=CCCCCCCCCC(=O)[O-].C=CCCCCCCCCC(=O)[O-].[Zn+2]` [Zinc Undecylenate] the figure was -1.37; with `Nc1ccc(S(=O)(=O)Nc2nccs2)cc1` [Sulfathiazole], 0.15; with `CCN(CC)CCNC(=O)c1cc(S(C)(=O)=O)ccc1OC` [Tiapride Hydrochloride], 1.17.

For `CN(C)CCC=C1c2ccccc2CCc2ccccc21` [Amitriptyline HCl], the “z-score of subpopulation abundance” value is -1.69. As for `CC[C@H](C)C[C@H](C)CCCCCCCCC(=O)N[C@H]1C[C@@H](O)[C@@H](NCCN)NC(=O)[C@@H]2[C@@H](O)CCN2C(=O)[C@H]([C@H](O)CCN)NC(=O)[C@H]([C@H](O)[C@@H](O)c2ccc(O)cc2)NC(=O)[C@@H]2C[C@@H](O)CN2C(=O)[C@H]([C@@H](C)O)NC1=O` [Caspofungin Acetate], the “z-score of subpopulation abundance” value was -0.13. Next, `O=c1cc(-c2ccc(O)c(O)c2)oc2cc(O)cc(O)c12` [Luteolin]: 0.96. On to `O=C(c1ccccc1)c1ccc2n1CCC2C(=O)O` (stereo not given) [Ketorolac tromethamine salt], for which the “z-score of subpopulation abundance” value was -0.75. Consider `OB1OCc2cc(F)ccc21` [Tavaborole (AN-2690)], for which the “z-score of subpopulation abundance” value was found to be 4.22. For the molecule `CCOc1ccc2nc3cc(N)ccc3c(N)c2c1` [Ethacridine lactate monohydrate], the “z-score of subpopulation abundance” value is -7.71. With `CO[C@@H]1[C@H](OC(=O)/C=C/C=C/C=C/C=C/C(=O)O)CC[C@]2(CO2)[C@H]1[C@@]1(C)O[C@@H]1CC=C(C)C` [Fumagillin] the figure was 1.51; with `C=C[C@]1(C)C[C@@H](OC(=O)CS[C@@H]2C[C@H]3CC[C@@H](C2)N3C)[C@]2(C)[C@H](C)CC[C@]3(CCC(=O)[C@H]32)[C@@H](C)[C@@H]1O` [Retapamulin], 1.21; with `C[C@@H](NCCCc1cccc(C(F)(F)F)c1)c1cccc2ccccc12` [Cinacalcet HCl], 0.1. With `CC(=O)NS(=O)(=O)c1ccc(N)cc1` [Sulfacetamide Sodium] the figure was 0.61; with `CN(C)[C@@H](CCOc1cccc2ccccc12)c1ccccc1` [Dapoxetine HCl], 0.55; with `O=C1c2cccc3c2[C@H](CCC3)CN1[C@@H]1CN2CCC1CC2` [Palonosetron HCl], -0.38. As to `O=C1CN2Cc3c(ccc(Cl)c3Cl)N=C2N1` [Anagrelide HCl], the “z-score of subpopulation abundance” value was -0.64. Consider `O=C(Cn1cnnn1)N[C@@H]1C(=O)N2C(C(=O)O)=C(CSc3nncs3)CS[C@H]12` [Ceftezole sodium], for which the “z-score of subpopulation abundance” value stood at 0.2.

As to `CCCCCCCCN=C(N)NC(N)=NCc1ccc(Cl)c(Cl)c1` [Olanexidine Hydrochloride semihydrate], the “z-score of subpopulation abundance” value came out at 2.95. Consider `CC[C@@H]1/C=C(\C)C[C@H](C)C[C@H](OC)[C@H]2O[C@@](O)(C(=O)C(=O)N3CCCC[C@H]3C(=O)O[C@H](/C(C)=C/[C@@H]3CC[C@H](Cl)[C@H](OC)C3)[C@H](C)[C@@H](O)CC1=O)[C@H](C)C[C@@H]2OC` [Pimecrolimus], for which the “z-score of subpopulation abundance” value was -0.41. For the molecule `OCc1ccc(Cl)cc1Cl` [2,4-dichlorobenzyl alcohol], the “z-score of subpopulation abundance” value was 1.19. As for `O=C(Nc1cccc(C2=NCCN2)c1)Nc1cccc(C2=NCCN2)c1` [Imidocarb dipropionate], the “z-score of subpopulation abundance” value is 0.44. Next, `Clc1ccc(COC(Cn2ccnc2)c2ccc(Cl)cc2Cl)c(Cl)c1` (stereo not given) [Miconazole Nitrate]: -0.2; `C[C@@H](O)[C@H]1C(=O)N2C(C(=O)O)=C([C@H]3CCCO3)S[C@H]12` [Faropenem Sodium]: 0.29; `COC(=O)C1=C(C)NC(C)=C(C(=O)OCC(C)C)C1c1ccccc1[N+](=O)[O-]` (stereo not given) [Nisoldipine]: -0.62. For `Oc1c(I)cc(I)c2cccnc12` [Diiodohydroxyquinoline], the “z-score of subpopulation abundance” value was found to be 3.93. With `O=C(O)Cc1ccccc1Nc1c(Cl)cccc1Cl` [Diclofenac Diethylamine] the figure was -0.75.

`O=C(O)Cc1ccccc1Nc1c(Cl)cccc1Cl` [Diclofenac Sodium]: the “z-score of subpopulation abundance” value was -0.84. In the case of `CC(=O)[C@H]1CC[C@H]2[C@@H]3CCC4=CC(=O)CC[C@]4(C)[C@H]3CC[C@]12C` [Progesterone], the “z-score of subpopulation abundance” value is -1.24. Take `Cc1nc2n(c(=O)c1CCN1CCC(c3noc4cc(F)ccc34)CC1)CCCC2` [Risperidone]: the “z-score of subpopulation abundance” value came to 0.52. In the case of `COc1cccc2c1C(=O)c1c(O)c3c(c(O)c1C2=O)C[C@@](O)(C(=O)CO)C[C@@H]3O[C@H]1C[C@H](N)[C@H](O[C@@H]2CCCCO2)[C@H](C)O1` [Pirarubicin], the “z-score of subpopulation abundance” value is 4.15.

Take `C[C@H]1c2cccc(O)c2C(O)=C2C(=O)[C@]3(O)C(O)=C(C(N)=O)C(=O)[C@@H](N(C)C)[C@@H]3[C@@H](O)[C@@H]21` [Doxycycline monohydrate]: the “z-score of subpopulation abundance” value was -0.41.

`OC1(c2ccc(Cl)c(C(F)(F)F)c2)CCN(CCCC(c2ccc(F)cc2)c2ccc(F)cc2)CC1` [Penfluridol]: the “z-score of subpopulation abundance” value came to 0.13. Take `COc1ccc(CNc2nc(N3CCC[C@H]3CO)ncc2C(=O)NCc2ncccn2)cc1Cl` [Avanafil]: the “z-score of subpopulation abundance” value was -0.03.

As to `Nc1c(Br)cc(Br)cc1CN[C@H]1CC[C@H](O)CC1` [Ambroxol HCl], the “z-score of subpopulation abundance” value was -0.9. For the molecule `CC[C@H](C)C(=O)O[C@H]1C[C@@H](C)C=C2C=C[C@H](C)[C@H](CC[C@@H]3C[C@@H](O)CC(=O)O3)[C@H]21` [Lovastatin], the “z-score of subpopulation abundance” value is 0.16. For the molecule `OCCOCCN1CCN(C2=Nc3ccccc3Sc3ccccc32)CC1` [Quetiapine Fumarate], the “z-score of subpopulation abundance” value was -0.19. Turning to `COc1ccccc1OCC(O)CN1CCN(CC(=O)Nc2c(C)cccc2C)CC1` (stereo not given) [Ranolazine], the “z-score of subpopulation abundance” value was -0.55.

As for `Cc1cccc(C)c1NC(=O)C1CCCCN1C` (stereo not given) [Mepivacaine], the “z-score of subpopulation abundance” value is -0.35.

(Values after the supplement of paper PMC8975748.)
